Here are results for 38 compounds from PubChem BioAssay (NCI).

Structures are written as SMILES. About 83,000 compounds went through this panel and 20% of them were active in at least one assay; those are over-represented in the sample as a whole.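 Cell lines were cultured in 96-well plates, exposed to a single compound concentration, and assessed for percent growth 48 hours later.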 Values without a mark were called inactive. Active and inactive are the calls of the source. The calls were made as follows: active = growth percent below 10; inactive = the rest.

For the first assay, the system named is NCI/ADR-RES ovarian. Kind of assay: NCI-60 one-dose screen, 48 h (100 = growth as untreated, 0 = no growth, -100 = all killed). To be noted: 10 µM unless noted.
As for `O=[As](O)(O)c1ccccc1[As](=O)(O)O`, the growth is 104%. The same measure, in the same setting: the figure for `Clc1ccc(COC(Cn2ccnc2)c2ccc(Cl)cc2Cl)cc1` (configuration not stated) is 23.3%; for `CN(C)C(=O)Oc1ccccc1` it is 98.2%.

On to `CC[C@H](C)[C@H](NC(=O)C12C3C4C1C1C2C3C41NC(C)=O)C(=O)N(C)[C@H](C[C@@H](OC(C)=O)c1nc(C(=O)N[C@@H](Cc2ccccc2)C[C@H](C)C(=O)OC)cs1)C(C)C` (some centres not stated), for which the growth is 89.7%.

Regarding `COc1ccc(C(=O)c2sc3nc4c(cc3c2N)N2CCC4CC2)cc1OC`, the growth is 79.4%. Take `CCC(CC)CC1(C)CC2(C)CCOC2OO1` (configuration not stated): the growth was 104%.

Turning to `ClCCN(CCCl)c1ccc(/C=N\N=C\c2ccc(N(CCCl)CCCl)cc2)cc1`, the growth is 55.1%. Regarding `CCOC(=O)C(Cc1ccc(N(CCCl)CCCl)cc1)NC(=O)C(CC(C)C)NC(C)=O` (configuration not stated), the growth was 46.6%. For the compound `CNCc1cccnc1`, the growth is 104%.

As for `CCN(CCO)C(Cc1ccccc1)c1ccccc1` (configuration not stated), the growth is 94.7%. For the compound `C=CCc1cc2c(cc1OCC)OCO2`, the growth was 105%. Still for that read-out and setting: the figure for `N#Cc1c(Br)n(C2OC(CO)C(O)C2O)c2ncnc(N)c12` (configuration not stated) is 52.9%; for `NC(=S)c1cn(C2OC(CO)C(O)C2O)c2ncnc(N)c12` (configuration not stated) it is -25.8% (active). In the case of `O=P(N1CC1)(N1CC1)N1CCc2ccccc21`, the growth is 101%. Turning to `Oc1ccc2c3c1OC1[C@@H](O)CC[C@@]4(O)[C@@H](C2)N(CC2CCC2)CC[C@]314` (some centres not stated), the growth is 102%.

As for `COC(=O)[C@@]1(O)C[C@H]2O[C@]1(C)n1c3ccccc3c3c4c(c5c6ccccc6n2c5c31)C(=O)NC4`, the growth is -40.2% (active).

Turning to `ClCCN(CCCl)c1ccc(OCc2ccccc2)cc1`, the growth was 56.7%. Take `N#CC1(C#N)C(c2ccc(N(CCCl)CCCl)cc2)OC23CCCCC2C1(C#N)C(=N)O3` (configuration not stated): the growth is 71%. `COC(=O)[C@@H](C)C[C@H](Cc1ccccc1)NC(=O)c1nc([C@@H](C[C@H](C(C)C)N(C)C(=O)[C@@H](NC(=O)[C@H]2CC(=O)CCN2C)C(C)C)OC(C)=O)sc1C(C)C`: the growth was 54.3%. Take `Nc1ccc2c(c1)oc1ccccc12`: the growth is 95.1%. The same measure, in the same setting: the figure for `CNC(=O)Oc1ccc(C(C)(C)C)cc1OC(=O)NC` is 104%. As to `COc1cc2c(cc1OCCCCn1c(-c3cccs3)nc3ccccc31)N=C[C@@H]1CCCN1C2=O`, the growth is 36.5%.

For the compound `CC[C@H](C)[C@H](NC(=O)C12C3C4C1C1C2C3C41NC)C(=O)N(C)[C@H](C[C@@H](OC(C)=O)c1nc(C(=O)N[C@@H](Cc2ccccc2)C[C@H](C)C(=O)OC)cs1)C(C)C` (some centres not stated), the growth is 72.6%. In the case of `COc1ccc(N(CC(=O)NCCC[Te]c2ccccc2)C(=O)CCSC2=C(C)C(=O)c3ccccc3C2=O)cc1`, the growth is -36.3% (active). With `NC(=Nc1ccccc1)N[N+](=O)[O-]`, the growth is 101%. Take `C[S+]1C=Cc2ccccc2C1c1ccc(Cl)cc1` (configuration not stated): the growth is 101%. As for `CC(C)[C@]12O[C@H]1[C@@H]1O[C@]13[C@]1(O[C@H]1C[C@H]1c4c(C(=O)c5ccccc5)oc(OC(=O)c5ccccc5)c4CC[C@@]13C)[C@@H]2O`, the growth is 8.83% (active). Regarding `CN(C)CC(C(=O)Cc1ccccc1)c1ccccc1` (configuration not stated), the growth was 76.5%. In the case of `O=C1C=C2C(=CCOC2O)O1` (configuration not stated), the growth is 0.601% (active). As for `Clc1ccc(N2COOC3(OOC2)C2CC4CC(C2)CC3C4)cc1`, the growth is -13.3% (active). On to `Nc1ccc2c(c1)Cc1cc(Br)ccc1-2`, for which the growth was 101%. `O=c1[nH]c2ccc([N+](=O)[O-])cc2c(=O)o1`: the growth was 101%.

For the compound `CN1CC(CNC(=O)OCc2ccccc2)CC2c3cccc4c3c(cn4C)CC21` (configuration not stated), the growth is 44.2%.

Regarding `NC(=O)c1c(Br)n(C2OC(CO)C(O)C2O)c2ncnc(N)c12` (configuration not stated), the growth was 8.09% (active).

For the compound `Cc1cc(N(CCCl)CCCl)ccc1/C=N\NC(=O)c1ccncc1`, the growth was 80.5%. Regarding `COC(=O)CCC1=C(C)c2cc3[n-]c(cc4nc(cc5[n-]c(cc1n2)c(CCC(=O)OC)c5C)C=C4C)cc3C.[Cd+2]`, the growth is 83.5%.

`CCCC(C)C1(CC)C(=O)NC(=O)N(C)C1=O` (configuration not stated): the growth is 104%. Turning to `CC(=O)c1ccc(C(=O)NCC2CCC3(CC2)OOC2(CCCCC2)OO3)cc1`, the growth is 17.4%.

In another assay the test system is T-47D breast. The description is as above. Conditions: 10 µM unless noted.
Regarding `Clc1ccc(COC(Cn2ccnc2)c2ccc(Cl)cc2Cl)cc1` (configuration not stated), the growth is 48.3%. As for `CN(C)C(=O)Oc1ccccc1`, the growth was 105%.

Regarding `CC[C@H](C)[C@H](NC(=O)C12C3C4C1C1C2C3C41NC(C)=O)C(=O)N(C)[C@H](C[C@@H](OC(C)=O)c1nc(C(=O)N[C@@H](Cc2ccccc2)C[C@H](C)C(=O)OC)cs1)C(C)C` (some centres not stated), the growth is 70.1%. Same read-out and setting: the figure for `CCC(CC)CC1(C)CC2(C)CCOC2OO1` (configuration not stated) is 97.8%; for `CCOC(=O)C(Cc1ccc(N(CCCl)CCCl)cc1)NC(=O)C(CC(C)C)NC(C)=O` (configuration not stated) it is 22.5%; for `CNCc1cccnc1` it is 98.4%. Take `CCN(CCO)C(Cc1ccccc1)c1ccccc1` (configuration not stated): the growth is 111%.

Turning to `N#Cc1c(Br)n(C2OC(CO)C(O)C2O)c2ncnc(N)c12` (configuration not stated), the growth is 9.15% (active). As to `NC(=S)c1cn(C2OC(CO)C(O)C2O)c2ncnc(N)c12` (configuration not stated), the growth was -16.9% (active).

Take `O=P(N1CC1)(N1CC1)N1CCc2ccccc21`: the growth was 111%. Still for that read-out and setting: the figure for `Oc1ccc2c3c1OC1[C@@H](O)CC[C@@]4(O)[C@@H](C2)N(CC2CCC2)CC[C@]314` (some centres not stated) is 100%. Consider `COC(=O)[C@@]1(O)C[C@H]2O[C@]1(C)n1c3ccccc3c3c4c(c5c6ccccc6n2c5c31)C(=O)NC4`, for which the growth was -37.4% (active). As to `ClCCN(CCCl)c1ccc(OCc2ccccc2)cc1`, the growth is 68.4%. Turning to `N#CC1(C#N)C(c2ccc(N(CCCl)CCCl)cc2)OC23CCCCC2C1(C#N)C(=N)O3` (configuration not stated), the growth is 65.6%. As to `COC(=O)[C@@H](C)C[C@H](Cc1ccccc1)NC(=O)c1nc([C@@H](C[C@H](C(C)C)N(C)C(=O)[C@@H](NC(=O)[C@H]2CC(=O)CCN2C)C(C)C)OC(C)=O)sc1C(C)C`, the growth is 82.9%.

For the compound `Nc1ccc2c(c1)oc1ccccc12`, the growth was 97%. On to `CNC(=O)Oc1ccc(C(C)(C)C)cc1OC(=O)NC`, for which the growth is 98.9%.

Regarding `COc1cc2c(cc1OCCCCn1c(-c3cccs3)nc3ccccc31)N=C[C@@H]1CCCN1C2=O`, the growth is 5.95% (active). For `CC[C@H](C)[C@H](NC(=O)C12C3C4C1C1C2C3C41NC)C(=O)N(C)[C@H](C[C@@H](OC(C)=O)c1nc(C(=O)N[C@@H](Cc2ccccc2)C[C@H](C)C(=O)OC)cs1)C(C)C` (some centres not stated), the growth was 40.5%. The same measure, in the same setting: the figure for `COc1ccc(N(CC(=O)NCCC[Te]c2ccccc2)C(=O)CCSC2=C(C)C(=O)c3ccccc3C2=O)cc1` is -57.7% (active); for `NC(=Nc1ccccc1)N[N+](=O)[O-]` it is 97%. For the compound `C[S+]1C=Cc2ccccc2C1c1ccc(Cl)cc1` (configuration not stated), the growth was 89.9%. As for `CC(C)[C@]12O[C@H]1[C@@H]1O[C@]13[C@]1(O[C@H]1C[C@H]1c4c(C(=O)c5ccccc5)oc(OC(=O)c5ccccc5)c4CC[C@@]13C)[C@@H]2O`, the growth was 6.53% (active). Same read-out and setting: the figure for `CN(C)CC(C(=O)Cc1ccccc1)c1ccccc1` (configuration not stated) is -37.8% (active); for `O=C1C=C2C(=CCOC2O)O1` (configuration not stated) it is 13.7%. Still for that read-out and setting: the figure for `Clc1ccc(N2COOC3(OOC2)C2CC4CC(C2)CC3C4)cc1` is 49.1%; for `Nc1ccc2c(c1)Cc1cc(Br)ccc1-2` it is 102%. As to `O=c1[nH]c2ccc([N+](=O)[O-])cc2c(=O)o1`, the growth was 111%. Take `CN1CC(CNC(=O)OCc2ccccc2)CC2c3cccc4c3c(cn4C)CC21` (configuration not stated): the growth was 31.6%. Same read-out and setting: the figure for `NC(=O)c1c(Br)n(C2OC(CO)C(O)C2O)c2ncnc(N)c12` (configuration not stated) is -14.7% (active); for `Cc1cc(N(CCCl)CCCl)ccc1/C=N\NC(=O)c1ccncc1` it is 54.4%. Still for that read-out and setting: the figure for `COC(=O)CCC1=C(C)c2cc3[n-]c(cc4nc(cc5[n-]c(cc1n2)c(CCC(=O)OC)c5C)C=C4C)cc3C.[Cd+2]` is 42.7%.

For `CCCC(C)C1(CC)C(=O)NC(=O)N(C)C1=O` (configuration not stated), the growth was 87%. Regarding `CC(=O)c1ccc(C(=O)NCC2CCC3(CC2)OOC2(CCCCC2)OO3)cc1`, the growth was 53.9%.
